TCR act – Activators of T cell receptors: qHTS campaign; primary human leukocytes, anti-CD3, IL-2 HTRF, 48 h; Potency, µM (top dose mostly 9.22 µM), for inactives: top-dose activation of IL-2 secretion, most hits filed as activators; 330,000 tested, under 10 active; AID 504894, 2011; note: % of control where 0% means no effect
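Primary human leukocytes incubated 48 hr with anti-CD3 beads plus compound, without co-stimulation. Secreted IL-2 measured by HTRF (europium cryptate/d2 anti-IL-2 pair, 320 nm excitation, 665 nm emission).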
PI5P4Ka inh – qHTS for Inhibitors of phosphatidylinositol 5-phosphate 4-kinase (PI5P4K). max response, %. actives 1.2% (n = 330,000). AID 652105, 2013. Phosphatidylinositol 5-phosphate 4-kinase type-2 alpha (Homo sapiens), P48426. PI5P4Kalpha enzyme, ADP-Glo luminescence, 60 min; stronger effect = lower value; active = max response of -50% or lower; inconclusive = between -30% and -50%; inactive = -30% or higher; note: value at the top dose of about 77 µM; % is set by controls: 0 for no effect and ±100 for the full control effect
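Compounds were pin-transferred onto PI5P4Kalpha and substrate in HEPES pH 7.4 buffer with EGTA, CHAPS and 5% DMSO. ATP (5 microM final) started the reaction, which ran 60 minutes at room temperature before ADP-Glo detection.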
VDR inh – Inhibitors of the vitamin D receptor (VDR): qHTS; VDR-SRC2-3 peptide fluorescence polarization, 2 h; Potency, µM, for inactives: max response, negative = inhibition, most hits filed as inhibitors; actives 0.93% (n = 400,000); note: potency is the fitted concentration of half-maximal effect; % is set by controls: 0 for no effect and ±100 for the full control effect
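Fluorescence polarization assay measuring small-molecule disruption of VDR binding to the coregulator peptide SRC2-3. Compounds were pin-transferred (23 nl) into the reagent mix and incubated 2 h at room temperature before reading.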
FEN1 inhibitor – qHTS Assay for the Inhibitors of Human Flap endonuclease 1 (FEN1); P39748; Recombinant FEN1 flap cleavage, fluorescence, 15 min; Potency, µM (top dose mostly 114 µM), inactives show at the top dose activity change, negative = inhibition, most hits filed as inhibitors; actives 0.35% (n = 390,000); note: potency is the fitted concentration of half-maximal effect; % is set by controls: 0 for no effect and ±100 for the full control effect; nearly all actives have a fitted effect of over 65% in size
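In this screen, 50 nM flap DNA substrate was added to 10 nM FEN1 pretreated with compound for 15 min at room temperature; cleavage was followed with reads at 0 and 15 min, and Hill fitting gave concentration–response parameters.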
WRN inhibitor – qHTS for Inhibitors of WRN Helicase | Potency, µM (highest dose often 114 µM), without a hit: top-dose activity change, negative = inhibition, actives largely listed as inhibitors | WRN helicase unwinding, fluorescent forked duplex, kinetic | actives 0.46% (n = 360,000) | Bifunctional 3'-5' exonuclease/ATP-dependent helicase WRN (Homo sapiens), Q14191; note: potency is the fitted concentration of half-maximal effect; % is set by controls: 0 for no effect and ±100 for the full control effect; nearly all actives have a fitted effect of over 55% in size
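Kinetic red-fluorescence monitoring (525/598 nm) tracks WRN helicase activity after 100 nM fluorophore-quencher forked duplex and 2 mM ATP are added to 20 nM enzyme pretreated 15 min at room temperature with compound.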
PLK1 PBD inh – qHTS for Inhibitors of PLK1-PDB (polo-like kinase 1 - polo-box domain): Primary Screen; Serine/threonine-protein kinase PLK1 (Homo sapiens), P53350; Plk1 PBD binding of FITC phosphopeptide, fluorescence polarization; Potency, µM, without a hit: max response, negative = inhibition, usual class: inhibitors; actives 2.8% (n = 360,000); note: potency is the fitted concentration of half-maximal effect; series mostly up to about 57 µM; % is set by controls: 0 for no effect and ±100 for the full control effect; nearly all actives have a fitted effect of over 65% in size
Target sequence (P53350 whole entry, looked up, the tested form may be a part): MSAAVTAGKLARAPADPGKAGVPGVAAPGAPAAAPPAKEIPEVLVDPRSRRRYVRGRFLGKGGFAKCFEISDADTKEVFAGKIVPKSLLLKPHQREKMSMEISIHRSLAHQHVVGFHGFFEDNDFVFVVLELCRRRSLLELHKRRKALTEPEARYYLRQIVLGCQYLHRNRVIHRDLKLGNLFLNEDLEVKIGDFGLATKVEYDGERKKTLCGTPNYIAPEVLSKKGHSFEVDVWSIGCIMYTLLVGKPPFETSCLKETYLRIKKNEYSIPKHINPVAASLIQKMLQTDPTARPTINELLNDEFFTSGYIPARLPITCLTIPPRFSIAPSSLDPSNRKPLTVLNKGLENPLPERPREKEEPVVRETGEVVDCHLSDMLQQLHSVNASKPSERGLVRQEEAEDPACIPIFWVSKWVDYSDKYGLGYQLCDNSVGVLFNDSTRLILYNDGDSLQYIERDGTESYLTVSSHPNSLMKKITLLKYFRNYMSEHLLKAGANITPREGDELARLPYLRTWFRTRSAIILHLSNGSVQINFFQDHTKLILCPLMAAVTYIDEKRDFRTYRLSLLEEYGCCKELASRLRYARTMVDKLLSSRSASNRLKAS
Numbers without * were called inactive; u = inconclusive; x = no result given; [ ] = dose if it differs, or a comment. This is a sample that favours compounds with a hit; in the whole collection about 3.7% have one here. Unless noted, calls come from the whole dose curve; as a rule, active = well fitted curve in the direction sought with a large enough effect; inconclusive = small, poorly fitted or top-dose-only effect, or another doubt; inactive = no such curve, though single readings can be large; an effect the other way counts as inactive or inconclusive.

SMILES	TCR act	PI5P4Ka inh	VDR inh	FEN1 inhibitor	WRN inhibitor	PLK1 PBD inh
COc1cc(OC)cc(C(=O)NC(=S)Nc2cccnc2)c1	-1%	2	-1%	-1%	0%	-14%
Cn1cc(/C=C2\SC(=S)N(NC(=O)c3cccc(Cl)c3)C2=O)c2ccccc21	1%	2	-3%	8%	20µM*	u
CCN(CC)c1ccc(CNc2nc3ccccc3n2C(C)C)cc1	11%	4	-22%	-1%	-6%	19µM*
O=C(CN1C(=O)C2CCCCN2c2ccc(C(=O)N3CCCC3)cc21)NCc1cccc(Cl)c1 (centres undefined)	x	x	3%	3%	x	x
Cc1ccc(C(=O)NCCCc2ccccc2)c(C)c1	3%	u	0%	-2%	-32%	24µM*
C(=C\c1cnc2ccccc2n1)/c1ccc2c(c1)OCO2	x	x	x	4%	x	x
CCn1c(=N)n(CC(O)COc2cccc(C)c2)c2ccccc21 (centres undefined)	0%	x	8%	-11%	0%	-2%
Fc1ccc(/C=N/NC(=S)Nc2cccnc2)cc1F	-9%	-1	3%	-6%	-4%	-7%
CCOC(=O)C1=C(O)C(=O)N(c2ccc(S(N)(=O)=O)cc2)C1c1ccc([N+](=O)[O-])cc1 (centres undefined)	-5%	-16	-26%	-15%	-2%	30µM*
O=C(Nc1ccc(Cl)cc1Cl)[C@@H]1CC=C[C@@H]2CCN(C3CC3)C(=O)[C@@H]21	x	x	x	1%	x	x
O=C(O)c1ccc(N/N=C/c2ccc(OC(=O)c3cccc(Cl)c3)cc2)cc1	7%	-6	-13%	-17%	2%	21µM*
COc1ccc(S(=O)(=O)NC(=O)C2(C)CCN2C(=O)Cc2ccc(-c3ccccc3)cc2)cc1 (centres undefined)	x	2	x	x	-12%	-2%
O=C1NN(c2ccccc2)C(=O)/C1=C\c1ccccc1	-2%	-1	u	-19%	-8%	8.4µM*
CCCC1(c2ccccc2)NC(=O)N(CC(=O)N(C)Cc2c(F)cccc2Cl)C1=O (centres undefined)	3%	1	u	0%	3%	24µM*
O=c1c2oc3ccccc3c2[nH]c(=S)n1-c1ccccc1	-14%[46.1 µM]	4	-19%	6%	-10%	27µM*
CCOc1cc(/C=C2/C(=O)ON=C2C)ccc1OCc1ccccc1F	0%	x	-83%	-5%	u	0.84µM*
CC(=O)NC(c1ccccc1)c1cc(Cl)c2cccnc2c1O (centres undefined)	-3%	-2	17%	u	12%	-14%
O=C1c2cc([N+](=O)[O-])cc3cc([N+](=O)[O-])cc(c23)C(=O)N1c1ccccn1	-1%[46.1 µM]	-28	-12%	u	u	u
COc1cccc(-c2ccc3ncnc(NCc4cnc(C)cn4)c3c2)c1	x	x	-15%	x	x	x
Cc1c(C(=O)Nc2cccc(Cl)c2)oc2ccc(S(=O)(=O)N(C)C3CCCCC3)cc12	x	x	-5%	-14%	x	x
COc1ccc(/C=N/NC(=O)CN(C)S(=O)(=O)c2ccc(NC(C)=O)cc2)cc1	4%	7	-6%	-1%	-15%	-11%
Cc1cc(Cl)ccc1Nc1nc(NCc2ccco2)nc2nccnc12	x	x	-13%	11%	x	x
O=C1CC(c2ccc(O)cc2)Oc2cc(O)cc(O)c21 (centres undefined)	1%	-14	1%	-4%	7%	-11%
Cc1cccc(-n2ccnc2SCC(=O)Nc2cc(C)on2)c1	2%	4	-1%	-1%	10%	27µM*
CCc1ccc(-c2csc3[n+]2CCN3C(C)=O)cc1	7%	x	25µM*	-3%	-11%	u
SMILES	TCR act	PI5P4Ka inh	VDR inh	FEN1 inhibitor	WRN inhibitor	PLK1 PBD inh
Cc1cc(OC(=O)c2ccccc2Cl)cc(=O)n1C	0%	7	11%	-7%	46%	27µM*
C=C1C(=O)OC2C1CCC(C)=C1C(=O)C3OC3(C)C12 (centres undefined)	2%	1	u	-2%	-4%	19µM*
CCOC(=O)c1c(-c2ccc(F)cc2)csc1NC(=O)C1CCCO1 (centres undefined)	-2%	u	u	-3%	-12%	27µM*
COc1ccc(N2CCN(C(=O)C3CCN(S(=O)(=O)c4cccs4)CC3)CC2)cc1	-3%	-29	u	3%	6%	17µM*
CCC(C(=O)Nc1nc(C)c(C)s1)c1ccccc1 (centres undefined)	x	1	1%	8%	-27%	0%
Cc1nc2c(c(=O)[nH]1)CSCC2	x	x	-7%	x	x	x
COC(=O)C(NC(=O)CNS(=O)(=O)c1ccc(Br)cc1)c1ccccc1 (centres undefined)	-3%	-13	0%	-2%	7%[57.1 µM]	27µM*
COc1ccc(OC(=O)c2ccc3nsnc3c2)cc1	3%	1	-2%	11%	-33%[57.1 µM]	-13%
Cc1cccc(C)c1NC(=O)Cn1nnc(C(=O)NCc2ccc(F)cc2)c1N	x	x	13%	11%	x	x
C=CCSc1nnc(N2C(=O)C(O)=C(C(=O)c3ccco3)C2c2ccccc2F)s1 (centres undefined)	2%	u	-23%	0%	-4%[57.1 µM]	13µM*
NC(=S)c1ccc[n+]([O-])c1	-9%	u	50µM*	-2%	u	19µM*
CC(=O)Nc1sc2c(c1C#N)CCCC2	15%	2	1%	1%	-12%	-7%
Cc1ccc(S(=O)(=O)N2CCN=C2SCc2ccccc2)cc1	-1%	1	-26%	-2%	-3%	30µM*
CCS(=O)(=O)c1ncc(Cl)c(C(=O)N(Cc2ccccc2)c2ccc(OC)cc2)n1	x	x	u	7%	x	x
C=CCN1C(=O)C(O)(CC(=O)c2ccc(OC)cc2OC)c2cc(Br)ccc21 (centres undefined)	4%	u	-27%	7%	0%	8.4µM*
Cc1oc(-c2ccccc2)cc1C(=O)Nc1cccc(/C=C/C(=O)O)c1	3%	-19	-8%	-2%	-35%	21µM*
CCn1c(CSc2nc3ccccc3s2)nnc1SCC(=O)c1ccc(Cl)cc1	4%	-51*	u	2%	79µM*	3µM*
N=C1C(c2ccccc2)=C(O)CN1CCCO	0%	2	-7%	-4%	-1%	24µM*
Cc1ccc(C)c(CN2C(=O)CSc3ccc(C(=O)NCc4ccc(F)cc4)cc32)c1	x	x	-17%	15%	x	x
CCCCC(=O)OCC(=O)Nc1cccc(S(=O)(=O)NC2=NCCCCC2)c1	0%	-18	-8%	3%	-31%	24µM*
Cc1ccc(NCc2cccn2-c2nnc(N3CCCCCC3)s2)cc1	x	x	-2%	-19%	x	x
